From PubChem BioAssay (NCI)
Several values for one entry are separate records, joined by “and”; a condition that tells them apart may be missing. Equal entries are not always repeated. This is part of a sample that, as a whole, favours compounds with a hit. Of some 83,000 tested, about 20% had one in any assay.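 96-well plates, one dose, 48 hours. Percent growth reported; active if below 10.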 Activity calls are given as the source filed them.

test system: 786-0 renal; experiment: NCI-60 one-dose screen, 48 h (100 = growth as untreated, 0 = no growth, -100 = all killed); settings: 10 µM unless noted

Structure (SMILES) | growth
COc1ccccc1OCC(O)CO (centres undefined) | 97.6% (inactive) and 102% (inactive)
CC1(C)OC(=O)C(=Cc2ccc(C#N)cc2)C(=O)O1 | 104% (inactive) and 98.1% (inactive)
CCC(=O)Oc1ccc(OCc2ccccc2)cc1 | 81.5% (inactive) and 79.6% (inactive)
O=C(c1ccncc1)c1c(Cc2ccccc2)ccc2ccccc12 | 104% (inactive)
CCCC(=O)Oc1ccc2ccccc2c1 | 101% (inactive)
CCOC(=O)C1=C(C)NC(C)=C(C(=O)OCC)C1 | 117% (inactive) and 87.5% (inactive)
C/C(CC(C)C)=N/NC(N)=S | 107% (inactive)
OCc1cccc(F)c1 | 103% (inactive)
Cc1cc(=NO)cc(C)n1O | 107% (inactive)
OCc1ccccc1F | 101% (inactive)
COc1cc(Cl)ccc1C | 100% (inactive)
COC(=O)c1nc(=S)[nH]c(C(=O)OC)c1C(=O)c1ccc(OC)cc1 | 113% (inactive)
CCN(CC)C(=S)SCCO | 104% (inactive)
OCCSc1ccc(Cl)cc1 | 108% (inactive) and 95.7% (inactive)
Nc1nc(-c2ccccn2)cc(-c2cc(-c3ccccn3)nc(N)n2)n1 | 112% (inactive)
COc1cc(C2c3cc4c(cc3C(OC(=O)C[n+]3ccccc3)C3COC(=O)C23)OCO4)cc(OC)c1OC (centres undefined) | 25.8% (inactive)
CSc1nc(N)c(N)c(N)n1 | 109% (inactive)
C/C=C(/C(=O)NC(N)=O)C(C)C | 96.9% (inactive)
CC(O)CCNC(c1ccccc1)C(O)c1ccccc1 (centres undefined) | 97.9% (inactive)
Cc1c(Cl)c(C)c(Cc2c(C)c(Cl)c(C)c(Cl)c2O)c(O)c1Cl | 49% (inactive)

test system: COLO 205 colon; experiment: as above; settings: 10 µM unless noted

Structure (SMILES) | growth
CCCCNC(=O)c1ccccc1C | 98.3% (inactive)
CC1(C)CC(=O)NC1=O | 113% (inactive)
COc1ccc(C(=O)C(O)c2ccc(OC)cc2)cc1 (centres undefined) | 110% (inactive) and 108% (inactive)
COc1ccc2nccc(Cl)c2c1 | 105% (inactive)
O=C(c1ccccc1)C1(Br)CCCCC1 | 129% (inactive)
CN(C=O)c1ccccc1 | 101% (inactive)
CCOCCC(=O)O | 110% (inactive)
Cc1cc2ccccc2c2cc3ccccc3cc12 | 79.4% (inactive)
CS(=O)(=O)OCC1NC(=O)C(COS(C)(=O)=O)NC1=O (centres undefined) | 128% (inactive) and 135% (inactive)
Clc1ccc(/C=C/c2ccc3ccccc3n2)cc1 | -6.62% (active) and 112% (inactive) and 100% (inactive)
CCOC(=O)C1=CC(=O)CC(C)(C)O1 | 105% (inactive) and 111% (inactive)
CC(=O)Oc1cc(C)c(OC(C)=O)c(C)c1C | 121% (inactive)
COc1ccc(/C=N/Nc2nc3ccccc3s2)cc1 | 84.1% (inactive)
CC1CCC(=O)N1c1ccc(N)cc1 (centres undefined) | 104% (inactive)
Cc1ccc(N)cc1S(=O)(=O)O | 109% (inactive) and 111% (inactive)
CCOC(C)=N | 122% (inactive)
O=C(c1ccc(Cl)cc1)C1C(c2ccccc2)C1[N+](=O)[O-] (centres undefined) | 111% (inactive)
CC(CN(C)C)CN1c2ccccc2Sc2ccccc21 (centres undefined) | 48.4% (inactive) and 84.5% (inactive) and 85% (inactive)
CCCC(=O)OCC(COC(=O)CCC)OC(=O)CCC | 111% (inactive)
COc1ccccc1OCC(O)CO (centres undefined) | 116% (inactive)

Structure (SMILES) | growth
CC1(C)OC(=O)C(=Cc2ccc(C#N)cc2)C(=O)O1 | 103% (inactive) and 105% (inactive)
CCC(=O)Oc1ccc(OCc2ccccc2)cc1 | 124% (inactive) and 113% (inactive)
O=C(c1ccncc1)c1c(Cc2ccccc2)ccc2ccccc12 | 87% (inactive)
CCCC(=O)Oc1ccc2ccccc2c1 | 99.2% (inactive)
CCOC(=O)C1=C(C)NC(C)=C(C(=O)OCC)C1 | 126% (inactive) and 96.4% (inactive)
C/C(CC(C)C)=N/NC(N)=S | 102% (inactive)
OCc1cccc(F)c1 | 90.1% (inactive)
Cc1cc(=NO)cc(C)n1O | 113% (inactive)
OCc1ccccc1F | 92.3% (inactive)
COc1cc(Cl)ccc1C | 94.1% (inactive)
COC(=O)c1nc(=S)[nH]c(C(=O)OC)c1C(=O)c1ccc(OC)cc1 | 117% (inactive)
CCN(CC)C(=S)SCCO | 114% (inactive)
OCCSc1ccc(Cl)cc1 | 117% (inactive) and 104% (inactive)
Nc1nc(-c2ccccn2)cc(-c2cc(-c3ccccn3)nc(N)n2)n1 | 118% (inactive)
COc1cc(C2c3cc4c(cc3C(OC(=O)C[n+]3ccccc3)C3COC(=O)C23)OCO4)cc(OC)c1OC (centres undefined) | -56.3% (active)
CSc1nc(N)c(N)c(N)n1 | 117% (inactive)
C/C=C(/C(=O)NC(N)=O)C(C)C | 97.5% (inactive)
CC(O)CCNC(c1ccccc1)C(O)c1ccccc1 (centres undefined) | 117% (inactive)
Cc1c(Cl)c(C)c(Cc2c(C)c(Cl)c(C)c(Cl)c2O)c(O)c1Cl | 79.4% (inactive)
